# USP30 inh: inhibitors of human USP30 deubiquitinase; purified USP30, Ub-rhodamine cleavage fluorescence; hit rate 5.3% among 47,000; Ubiquitin carboxyl-terminal hydrolase 30 (Homo sapiens), Q70CQ3; inhibition, % at 25 µM
# USP8 block: inhibitors of human USP8 deubiquitinase. purified USP8, Ub-rhodamine cleavage fluorescence, 30 min. inhibition, % at 20 µM. hit rate 4.2% among 47,000
# USP17 inh: inhibitors of human USP17 deubiquitinase. Ubiquitin carboxyl-terminal hydrolase 17-like protein 5 (Homo sapiens), A8MUK1. purified USP17, Ub-rhodamine cleavage fluorescence, 3 h. inhibition, % at 50 µM. hit rate 6.5% among 47,000. AID 1645855, 2021
# Target sequence (A8MUK1 whole entry, looked up): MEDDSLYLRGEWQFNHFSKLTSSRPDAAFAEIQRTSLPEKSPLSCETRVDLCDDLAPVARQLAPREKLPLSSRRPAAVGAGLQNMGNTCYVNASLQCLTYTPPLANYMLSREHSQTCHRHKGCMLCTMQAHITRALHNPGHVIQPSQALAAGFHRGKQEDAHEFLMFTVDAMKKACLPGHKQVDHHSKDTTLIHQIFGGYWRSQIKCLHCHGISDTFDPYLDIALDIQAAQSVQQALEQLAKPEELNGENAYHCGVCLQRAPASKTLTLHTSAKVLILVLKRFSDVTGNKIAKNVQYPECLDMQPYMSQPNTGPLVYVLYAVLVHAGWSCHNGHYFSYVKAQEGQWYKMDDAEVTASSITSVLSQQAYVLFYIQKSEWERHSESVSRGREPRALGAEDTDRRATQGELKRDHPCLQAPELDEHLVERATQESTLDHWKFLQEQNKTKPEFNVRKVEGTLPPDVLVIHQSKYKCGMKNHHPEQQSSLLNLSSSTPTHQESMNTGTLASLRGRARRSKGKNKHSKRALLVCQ
# USP28 inh: inhibitors of human USP28 deubiquitinase. AID 1645857, 2021. inhibition, % at 25 µM. purified USP28, Ub-rhodamine cleavage fluorescence, 30 min. Ubiquitin carboxyl-terminal hydrolase 28 (Homo sapiens), Q96RU2. hit rate 3% among 47,000
# * marks the source's active call; other numbers are inactive results; nt = not tested or not shown. Rows were chosen to be rich in hits. Some 13% of all compounds tested hit in one or more screens of this group. Rule as the data show it: active = inhibition above about 30%; inactive = the rest.
SMILES,USP30 inh,USP8 block,USP17 inh,USP28 inh
O=C(Nc1ccc(Cl)cc1)C1CCN(c2nc3nc[nH]c(=O)c3s2)CC1,-5,-4,-5,-7
O=C1N(Cc2cccnc2)CCN1c1ccc(F)c(Cl)c1,nt,-2,8,nt
Cc1ccc(NC(=O)Cn2c(=O)n(CCCCC(=O)NCc3ccco3)c(=O)c3ccccc32)cc1C,0,13,5,-13
O=C(Nc1cc(C(F)(F)F)cc(C(F)(F)F)c1)c1ccc(-c2ccccn2)s1,41*,-5,19,12
NC(=O)C1(N2CCCCC2)CCN(C(=O)c2cc3c(=O)oc4ccccc4c3s2)CC1,-6,12,-5,4
CC(C)Cn1c(=O)c2nscc2n(CC(=O)Nc2ccccc2)c1=O,-28,63*,26,14
Cc1cccc(NC(=O)CNC(=O)c2ccc(-c3noc(C4CCCC4)n3)cc2)c1C,35*,0,32*,2
Nc1c(-c2nc3ccccc3[nH]2)c2nc3ccccc3nc2n1Cc1ccccc1,-225,-7,-5,-28
O=C1CN(C(=O)COC(=O)CCCN2C(=O)c3cccc4cccc(c34)C2=O)c2ccccc2N1,49*,4,62*,46*
CC(OC(=O)c1ccc(N(C)C)cc1)C(=O)NC1CCCC1 (configuration not stated),16,29,17,14
O=C(Nc1ccc(F)cc1)Nc1ccc(NC(=O)c2ccccc2O)cc1,-13,52*,34*,-3
N#Cc1cc2c(=O)n(Cc3ccccc3)ccc2[nH]c1=O,-20,-4,0,-2
COc1ccc(Nc2nc(Nc3ccc(C)c(Cl)c3)nc(N3CCOCC3)n2)cc1,14,2,18,12
CCn1c(=O)n(CC(=O)c2ccc(Cl)cc2)c2c(C(N)=O)nc(-c3ccco3)nc21,-82,49*,36*,-15
COc1ccc(NC(=O)c2cccc(C#N)c2)cc1S(=O)(=O)Nc1ccccc1Cl,-4,10,0,-6
O=C(c1ccc(F)cc1)N1CCCC1c1nc(-c2ccccc2)no1 (configuration not stated),23,12,13,9
O=C1Cc2cc(S(=O)(=O)N3CCC([C@@H]4NC(=O)N[C@H]5OCCC[C@H]54)CC3)ccc2N1,-72,43*,3,2
CC(=O)NCCn1c(=O)n(Cc2cccc(C)c2)c2cccnc21,-170,-89,-62,-54
O=C(Nc1ccc2c(c1)OCCO2)c1cccc2nc3ccccc3nc12,75*,37*,41*,30
CNC(=O)C1CN(C(=O)Cc2ccc(C)cc2)CC12CCCC2 (configuration not stated),-10,4,2,1
COc1ccccc1NC(=O)c1ccc(-c2csc(C)n2)cc1,nt,1,41*,nt
O=C(c1cccc([N+](=O)[O-])c1)[C@H]1[C@]2(C(=O)Nc3ccccc32)[C@@H]2CCCN2[C@@]12C(=O)Nc1ccccc12,18,6,6,35*
COc1ccc(NC(=O)Cn2c(=O)n(Cc3ccco3)c(=O)c3ccc(C(=O)NC4CCCC4)cc32)cc1,10,60*,11,0
CC(=O)c1oc2nc3c(c(-c4ccc(Cl)cc4)c2c1N)CCc1ccccc1-3,-158,65*,38*,9
COc1ccc(-c2nn(-c3ccccc3)c3[nH]c(=O)c(CNC4CCCC4)cc23)cc1,-268,26,-22,-83
SMILES,USP30 inh,USP8 block,USP17 inh,USP28 inh
O=C(NCc1ccc(Cl)cc1)c1ccc(N2CCCS2(=O)=O)cc1,17,7,64*,45*
COc1ccccc1C(=O)Oc1ccc(-c2ccc(C#N)cc2)cc1,8,1,49*,5
Cc1cc(C(=O)N[C@H]2[C@H](O)[C@H](O)C[C@@H]2c2ccccc2C)no1,-1,-24,2,-10
COc1cc(NC(=O)Cn2c(=O)[nH]c3ccccc3c2=O)cc(OC)c1,73*,19,53*,25
c1ccc(CSc2ccc3nnc(-c4ccccn4)n3n2)nc1,8,-1,-17,-2
Cc1ccc2cc(CCNC(=O)COc3ccc(Cl)cc3)c(=O)[nH]c2c1,13,1,37*,1
COc1cc(C(CC(=O)c2ccccc2)CC(=O)c2ccccc2)cc(OC)c1OC,28,14,18,13
CCOc1cc2[nH]c(=O)n(CCCC(=O)NCc3ccco3)c(=O)c2cc1OCC,-82,8,33*,-3
CC(C)n1c(=O)n(CC(=O)c2ccccc2)c2c(C(N)=O)nc(-c3ccco3)nc21,-96,-119,0,-12
CCOC(=O)N1CCN(S(=O)(=O)c2ccc3c4c(cccc24)C(=O)N3)CC1,-13,4,-6,-1
COc1ccc(NS(=O)(=O)c2ccc3oc(SCC(=O)N(C)C4CCS(=O)(=O)C4)nc3c2)cc1 (configuration not stated),nt,1,-2,nt
CN1[C@@H](CCC(=O)N2CCC(O)CC2)CNC(=O)[C@@H]2[C@H]1CCN2Cc1ccc(C(F)(F)F)cc1,10,32*,-39,11
COc1cccc(S(=O)(=O)N2CCn3nc(C(C)(C)C)cc3C2)c1,79*,22,12,21
Cc1nc(-c2noc3ccc(C(=O)N4CCCC4)cc23)co1,30*,-35,1,5
CCc1ccc(-c2c3c4n(c(-c5ccc(C)cc5)cn4c2C(=O)Nc2ccc(Cl)cc2)CCCC3)cc1,-19,11,0,1
O=C1CCSc2ccc(Cl)cc2N1Cc1ccc(Cl)cc1,30,0,13,42*
Cc1c(-c2ccccc2)c(=O)oc2cc(OC(=O)c3cccs3)ccc12,0,11,-2,-6
COc1ccc(S(=O)(=O)N(C)C)cc1NC(=O)COC(=O)c1ccccc1,14,-4,43*,15
O=C(Nc1ccc(F)cc1)c1cccc(-c2nc(-c3ccccc3)no2)c1,-6,7,5,-6
COC(=O)c1cc2c(ccn2-c2ccc(F)cc2)n1C,-19,36*,-35,4
COc1ccc(CCNC(=O)CSc2cc(=O)n(C)c3cc(Cl)ccc23)cc1OC,30,-1,38*,6
O=C(COC(=O)C(c1ccccc1)c1ccccc1)Nc1ccc(N2CCOCC2)cc1,13,13,7,19
Cc1nc(NCCc2ccc(S(N)(=O)=O)cc2)c2oc3ccccc3c2n1,36*,4,30,20
O=S(=O)(c1ccc(F)cc1)N1CCCC1c1ccnc(Nc2cnccn2)n1 (configuration not stated),73*,0,47*,45*
Cc1nc(Nc2cnccn2)cc(C2CCCCN2)n1 (configuration not stated),1,3,nt,-2
SMILES,USP30 inh,USP8 block,USP17 inh,USP28 inh
CC1=C(C(=O)NCc2ccccc2)C(c2ccc(C)cc2)n2ncnc2N1 (configuration not stated),34*,4,11,9
Cc1cccc(NC(=O)c2ccc(C)c(C)c2)c1,-6,-28,3,34*
CC(C)c1nc2sc3c(N(C)CCO)ncnc3c2c2c1COC(C)(C)C2,-13,-1,-17,-9
O=C(c1ccc2c(c1)N(Cc1ccc(F)cc1)C(=O)c1ccccc1S2=O)N1CCN(c2ccccn2)CC1 (configuration not stated),40*,12,16,26
CCOc1ccc(CC(=O)Nc2ccc(-c3cn4cccnc4n3)cc2)cc1,-22,40*,68*,44*
Cc1ccccc1Cn1ccc2ccn(Cc3cccnc3)c2c1=O,30*,19,14,60*
